According to PubChem BioAssay AID1949 (Southern Research Institute, 2009):
In all, about 100,000 compounds went through this assay and about 1,600 (1.6%) were called active. Inconclusive results (about 3%) are left out. No rule for the calls is given here. A selection follows.

Assay: Confirmatory growth inhibition assay against Mycobacterium tuberculosis H37Rv, potency (AID 1949);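 as to inhibition: bacteria grown 7 days with compound before Alamar blue readout; 0% = untreated bacteria wells and 100% = bacteria with saturating antibiotic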
Details: M. tuberculosis H37Rv growth inhibition; active compounds read high, concentration not given here

| SMILES | inhibition |
| --- | --- |
| O=C(Nc1nc(-c2ccc(F)cc2)cs1)c1cccc2ccccc12 | 32.4% (inactive) |
| CCn1c(/C=C/c2ccco2)nc2ccccc21 | inactive |
| COc1ccc(OC)c(N(CC(=O)Nc2ccccc2SC)S(=O)(=O)c2ccccc2)c1 | 13.5% (inactive) |
| Cc1ccc(NS(=O)(=O)c2ccc(NS(=O)(=O)c3c(C)cc(C)cc3C)cc2)cc1 | inactive |
| COc1ccc(NC(=O)c2c(NC(=O)c3ccccc3F)sc3c2CCC3)cc1 | inactive |
| CCOC(=O)c1ccc(Oc2nc(NCc3ccccc3)nc(N(C)C)n2)cc1 | inactive |
| COC(=O)CSc1nc(C23CC4CC(CC(C4)C2)C3)cc(C(F)(F)F)c1C#N | 1.01% (inactive) |
| CCn1c(CC(=O)Nc2cccc(OC)c2)nnc1SCC(=O)c1ccc(Br)cc1 | inactive |
| Cc1cccc(NC(=O)c2sc3cccc(Cl)c3c2Cl)c1 | inactive |
| C=CCN(CC=C)CC(O)Cn1c(C)c(C)c2ccccc21 (stereo not given) | inactive |
| CCOC(=O)c1cc(-c2ccccc2)sc1NC(=O)c1ccccc1Br | inactive |
| O=C(Nc1c(C(=O)N2CCCCCC2)cnn1-c1ccccc1Cl)c1ccccc1Cl | inactive |
| CCCc1ccc(C(C)NC(=O)c2ccc(C)s2)cc1 (stereo not given) | inactive |
| O=C(NCCc1ccccc1)Nc1cccc2ccccc12 | inactive |
| COCCNCCCCOc1ccc(C)cc1[N+](=O)[O-] | inactive |
| Cc1ccc(NC(=O)CCc2ccc(S(=O)(=O)NCCc3ccccc3)cc2)cc1C | inactive |
| CCOC(=O)N1CCN(C(=O)c2ccc(I)cc2)CC1 | inactive |
| CC1=C(C(=O)Nc2ccccc2)C(c2ccc(I)cc2)NC(=O)N1 (stereo not given) | inactive |
| CCOc1cc(CNC(CC)CO)c(Cl)cc1OCC(N)=O (stereo not given) | inactive |
| OCCNc1nc2ccccc2n1-c1ccccc1 | 1.48% (inactive) |
| O=C(CCCn1c(=S)[nH]c2ccccc2c1=O)N1CC=C(c2ccccc2)CC1 | inactive |
| Cc1ccc(C(=O)Nc2ccc(C(=O)NCCCC(=O)O)cc2)o1 | 4.21% (inactive) |
| CS(=O)(=O)N(CC(=O)Nc1ccccc1Cl)c1cccc([N+](=O)[O-])c1 | inactive |
| O=C1c2ccccc2C(=O)N1c1nnc(Sc2ccc([N+](=O)[O-])c3cccnc23)s1 | inactive |

| SMILES | inhibition |
| --- | --- |
| OC(c1ccccc1)c1nc2ccccc2n1Cc1cccc(Cl)c1 (stereo not given) | inactive |
| CC(C)c1ccccc1NC(=O)COc1ccc(-c2ccccc2)cc1 | inactive |
| COC(=O)C1C(=O)OC(C)(C)C2CCC(C)CC12 (stereo not given) | inactive |
| COc1ccc(N2C(=O)CC(N3CCN(CC(=O)NC(C)C)CC3)C2=O)cc1 (stereo not given) | inactive |
| CCOC(=O)N1CCN(C(=O)COc2cccc(C)c2C)CC1 | inactive |
| Cc1c(Cl)cccc1N1CC(O)=C(c2nc3ccccc3s2)C1=N | 3.11% (inactive) |
| COC(=O)c1noc(-c2ccc(F)cc2)n1 | inactive |
| O=S(=O)(NCCC1=CCCCC1)c1ccccc1 | inactive |
| O=C1OCCC1Sc1nnc(-c2ccc(Br)cc2)o1 (stereo not given) | inactive |
| CC(=O)Nc1ccc(NC(=O)C(C)Oc2ccc(Cl)c(C)c2)cc1 (stereo not given) | inactive |
| CCOc1ccccc1OCCOCCNCc1ccccc1 | inactive |
| CCN(C(=O)c1ccccc1Br)c1ccccc1C | 8.56% (inactive) |
| Fc1c(F)c(F)c(Cn2ccc(NC(=S)Nc3ccccc3C(F)(F)F)n2)c(F)c1F | inactive |
| Cc1nc(SCc2cccc(C(=O)O)c2)nc2c1CCCC2 | inactive |
| O=C(O)c1ccccc1-c1nc(-c2ccccc2F)no1 | inactive |
| S=C(NCc1ccccc1)Nc1c(Cl)cccc1Cl | inactive |
| CC1(C)CC(=O)CC(C)(C)N1OC(=O)c1ccncc1 | inactive |
| CCOC(=O)c1ccc(NC(=O)CSc2nnc(-c3ccccc3Cl)n2CC)cc1 | inactive |
| CCOc1cc(C)c(S(=O)(=O)NCc2cccnc2)cc1C | inactive |
| COc1cc(S(=O)(=O)NC2CCCCC2)ccc1Cl | inactive |
| CCOC(=O)c1ccc(COC(=O)c2ccc(C=O)cc2)cc1 | 2.19% (inactive) |
| CCn1c(CNC(=O)c2cccs2)nnc1SCC(=O)Nc1ccc(Br)cc1F | inactive |
| CCc1cccc(C)c1NC(=O)CN(c1cccc(Br)c1)S(C)(=O)=O | inactive |
| CC(C)CNC(=O)c1ccccc1NC(=O)CCSc1ccccc1 | inactive |

| SMILES | inhibition |
| --- | --- |
| O=C1C2C3C=CC(C3)C2C(=O)N1CCC(=O)N1c2ccccc2Sc2ccccc21 (stereo not given) | inactive |
| COc1cccc2cc(-c3nnc(SCC(=O)Nc4cccc(SC)c4)n3C)oc12 | 1.86% (inactive) |
| CCOc1ccc(N(CC(N)=O)S(=O)(=O)c2ccc(OC)c(OC)c2)cc1 | inactive |
| COC(=O)c1ccc(NC(=O)CN(Cc2ccccc2)S(C)(=O)=O)cc1 | inactive |
| O=S(=O)(c1cccc(S(=O)(=O)N2CCCC2)c1)N1CCCC1 | inactive |
| COc1ccc([N+](=O)[O-])cc1NC(=O)C1CC(=O)N=C(N)S1 (stereo not given) | 0.16% (inactive) |
| COc1ccc(N(CC(=O)Nc2ccc(F)cc2F)S(=O)(=O)c2ccc(C)c([N+](=O)[O-])c2)cc1 | inactive |
| O=S(=O)(c1ccccc1)c1ccc(COc2cccc3cccnc23)cc1 | 1.33% (inactive) |
| COc1ccc(CNC2C3CC4CC(C3)CC2C4)cc1 (stereo not given) | inactive |
| COC(=O)c1ccc(SC2CCCCC2)c([N+](=O)[O-])c1 | inactive |
| C=CCn1c(COc2ccc(C)cc2OCC)nnc1SCC(=O)Nc1cc(C(F)(F)F)ccc1Cl | 1.26% (inactive) |
| COc1ccccc1CNC(=S)Nc1ccc(OC)c(OC)c1 | inactive |
| Cc1cccc2c(N=NC(=O)c3cccnc3)c(O)[nH]c12 | inactive |
| CC(Sc1ccc(Cl)cc1)C(=O)Nc1ccccc1C(=O)O (stereo not given) | inactive |
| COc1ccccc1OCCCSc1nc2sc(C)c(C)c2c(=O)n1-c1ccccc1 | inactive |
| Cc1cc(C)c(C#N)c(SCC(=O)Nc2sc3c(c2C#N)CCC3)n1 | inactive |
| O=C(NCCSC1CCCCC1)c1ccc(-c2ccccc2)cc1 | inactive |
| CSc1nc(C)c(Oc2ccccc2)c(=O)n1C | 8.91% (inactive) |
| CSc1ccc(-c2nnn(CC(=O)Nc3ccc4c(c3)OCO4)n2)cc1 | inactive |
| COc1cc(/C=C2/SC(=O)N(CC(=O)O)C2=O)cc(OC)c1OC | inactive |
| CS(=O)(=O)N(CC(=O)NC1CCCCCC1)c1ccccc1F | inactive |
| CCn1c(SCC(=O)Nc2ccc3c(c2)OCO3)nnc1-c1ccccc1 | 4.1% (inactive) |
